TDP1 cell noCPT: qHTS for Inhibitors of human tyrosyl-DNA phosphodiesterase 1 (TDP1): qHTS in cells in absence of CPT; DT40 Tdp1-/- hTDP1 cells, no CPT, ATP luminescence, 48 h; Potency, µM (highest dose often 46.2 µM), usual class: inhibitors; hit rate 15% among 420,000; AID 686978, 2013; further: nearly all actives have a fitted effect of over 55% in size
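Stably hTDP1-transfected Tdp1-null chicken DT40 cells were treated with library compounds minus camptothecin and grown for at least 48 hr at 37 °C, after which cellular ATP was quantified by luminescence.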
TDP1 cell CPT: qHTS for Inhibitors of human tyrosyl-DNA phosphodiesterase 1 (TDP1): qHTS in cells in presence of CPT. hit rate 12% among 420,000. AID 686979, 2013. Potency, µM (top dose mostly 46.2 µM), usual class: inhibitors. chicken DT40 Tdp1-/-;hTDP1 cells + 20 nM CPT, ATP luminescence, 48 h; further: nearly all actives have a fitted effect of over 55% in size
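Chicken DT40 Tdp1-/- cells complemented with human TDP1, 400 cells/well, exposed to compounds plus 20 nM camptothecin for at least 48 h at 37 C; viability read as ATP content by CellTiter-Glo luminescence.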
HT1080-NT tox: qHTS for induction of synthetic lethality in tumor cells producing 2HG: qHTS for the HT-1080-NT fibrosarcoma cell line; AID 686970, 2013; Potency, µM (titrated, usually from 46.1 µM), actives largely listed as cytotoxic; hit rate 1.6% among 360,000; HT-1080-NT fibrosarcoma viability, CellTiter-Glo ATP luminescence, 48 h;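 further: NT is the 2HG producing partner of a matched IDH1 knockdown line; nearly all actives have a fitted effect of over 55% in size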
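HT-1080-NT fibrosarcoma cells (2HG-overproducing), 750 cells/well in RPMI with 5% FBS, dosed after 2 h and incubated 48 h at 37C. CellTiter-Glo luminescence normalized to DMSO and no-cell wells; concentration-response curves fitted and classed.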
HT1080 IDH1KD tx: qHTS for induction of synthetic lethality in tumor cells producing 2HG: qHTS for the HT-1080-IDH1KD cell line | HT-1080 IDH1 knockdown viability, ATP luminescence, 48 h | hit rate 2% among 360,000 | Potency, µM (titrated, usually from 46.1 µM), usual class: cytotoxic
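% activity derives from luminescence (CellTiter-Glo), normalised to DMSO and no-cell wells. HT-1080-IDH1KD cells, 750/well, had 48 h compound exposure at 37 °C.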
IL1B secr inh: qHTS for Inhibitors of Inflammasome Signaling: IL-1-beta AlphaLISA Primary Screen; THP-1 LPS/ATP IL-1B secretion, AlphaLISA, 16 h; stronger effect = lower value; activity change, % at 57.5 µM; hit rate 4.7% among 360,000; in the data active means activity change below about -50%; inconclusive means mostly about -30% to -49%
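THP-1 cells pretreated 1 hr with compounds (up to 57.5 uM final), then stimulated with LPS (250 ng/mL final) plus ATP (1.25 mM final); secreted IL-1B measured by AlphaLISA after 16 hr, decreased signal indicating inhibition.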
12-LOX inh: Primary qHTS assay for inhibitors of human arachidonate 12S-lipoxygenase (ALOX12): Round 2. Polyunsaturated fatty acid lipoxygenase ALOX12 (Homo sapiens), P18054. Potency, µM (top dose mostly 108 µM), most hits filed as inhibitors. hit rate 1.1% among 580,000. purified 12hLO, xylenol orange hydroperoxide absorbance
Target sequence (P18054 whole entry, looked up): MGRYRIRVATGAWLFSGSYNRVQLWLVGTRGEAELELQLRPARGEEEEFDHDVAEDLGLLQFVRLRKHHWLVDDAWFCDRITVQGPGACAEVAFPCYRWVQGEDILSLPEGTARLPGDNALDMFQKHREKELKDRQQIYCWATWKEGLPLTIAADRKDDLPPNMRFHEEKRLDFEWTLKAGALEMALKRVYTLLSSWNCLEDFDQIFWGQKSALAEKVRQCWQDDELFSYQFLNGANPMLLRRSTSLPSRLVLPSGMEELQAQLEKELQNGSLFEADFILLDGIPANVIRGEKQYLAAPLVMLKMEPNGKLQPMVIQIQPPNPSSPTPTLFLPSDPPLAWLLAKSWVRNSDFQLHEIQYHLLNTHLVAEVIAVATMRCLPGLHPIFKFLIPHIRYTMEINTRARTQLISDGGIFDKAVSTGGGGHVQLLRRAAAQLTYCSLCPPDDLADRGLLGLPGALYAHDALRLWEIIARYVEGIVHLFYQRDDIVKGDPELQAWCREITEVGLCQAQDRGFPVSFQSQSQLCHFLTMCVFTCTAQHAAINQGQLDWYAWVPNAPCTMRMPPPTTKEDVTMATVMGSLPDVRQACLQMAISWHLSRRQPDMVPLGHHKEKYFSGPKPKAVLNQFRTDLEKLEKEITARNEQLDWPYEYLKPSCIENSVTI
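Purified human 12hLO (150 nM final) in 25 mM Hepes, 0.01% Triton X-100, pH 7.0 was preincubated 15 min at room temperature with compound. Then 40 uM arachidonic acid was added, 30 min. Hydroperoxide was read by Fe-XO absorbance ratio 573/405 nm.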
Of the large screens only hits and unclear results are named; the others gave an inactive call. Shown is part of a subset that was picked to be rich in hits. Unless noted, the call rests on the fitted dose curve; in most records, active means well fitted curve in the direction sought with a large enough effect; inconclusive means small, poorly fitted or top-dose-only effect, or another doubt; inactive means no such curve, though single readings can be large; an effect the other way counts as inactive or inconclusive.

CCn1c(=O)c(C(=O)NCc2ccc(Cl)cc2)c(O)c2ccccc21	TDP1 cell noCPT inconclusive, TDP1 cell CPT 20.6µM
NC(N)=N/N=C/c1ccc(OCc2ccccc2Cl)cc1	TDP1 cell noCPT 13µM, TDP1 cell CPT 14.6µM, HT1080-NT tox 12.6µM, HT1080 IDH1KD tx 15.8µM, IL1B secr inh -102.6, 12-LOX inh inconclusive
CCOC(=O)/C=C/C(=O)OCC(=O)N1CCN(C(=O)c2ccco2)CC1	TDP1 cell noCPT 15µM, TDP1 cell CPT 7.3µM, 12-LOX inh inconclusive
CCOC(=O)C1=CN(Cc2ccco2)S(=O)(=O)N(CC)C1c1ccc(C(F)(F)F)cc1 (stereo not drawn)	TDP1 cell noCPT 16µM, TDP1 cell CPT 23µM, 12-LOX inh inconclusive
CN(Cc1ccccc1)CC(C#N)C(O)c1ccccn1 (stereo not drawn)	none (no result: TDP1 cell noCPT, TDP1 cell CPT, HT1080-NT tox, HT1080 IDH1KD tx, IL1B secr inh)
COc1ccc(CNC(=O)C(c2ccncc2)N(C(=O)Cc2cccs2)c2ccccc2)cc1 (stereo not drawn)	TDP1 cell noCPT inconclusive, TDP1 cell CPT inconclusive
COC(=O)NC1(C(F)(F)F)C(=O)Nc2c1c(=O)n(C)c(=O)n2C (stereo not drawn)	none
Cn1c2c(c(=O)n(C)c1=O)C(C(F)(F)F)(C(F)(F)F)N=C(C1CCCCC1)N2	TDP1 cell noCPT 26µM, TDP1 cell CPT 18µM
CCOC(=O)CNC(=O)c1ccc(OCC)cc1	none (no result: TDP1 cell noCPT, TDP1 cell CPT, HT1080-NT tox, HT1080 IDH1KD tx, IL1B secr inh)
CCOC(=O)c1c(CC(C)C)csc1NC(=O)COC(=O)c1cnc(C)cn1	none
COc1ccc(CC(=O)Nc2nc(C(C)(C)C)cs2)cc1	IL1B secr inh -108.0
COCCNC(=O)Cn1cc(C(=O)c2ccco2)c2ccccc21	none
COc1ccc(-c2oc3ccc(-c4ccc5c(c4)OCO5)cc3c2C#CC2(O)CCCCC2)cc1	TDP1 cell noCPT inconclusive, TDP1 cell CPT inconclusive, HT1080-NT tox inconclusive, HT1080 IDH1KD tx inconclusive
O=C(CCc1ncc(-c2c(F)cccc2F)o1)N1CCN(S(=O)(=O)c2ccccc2Cl)CC1	none (no result: TDP1 cell noCPT, TDP1 cell CPT, HT1080-NT tox, HT1080 IDH1KD tx, IL1B secr inh)
CC(C)Sc1nc2sc3c(c2c2nnc(SCC(=O)NCc4ccco4)n12)CCCC3	TDP1 cell noCPT 18.4µM, TDP1 cell CPT inconclusive, 12-LOX inh inconclusive
O=c1c2[nH]c3ccccc3c2ncn1Cc1ccco1	none
COc1ccc(CNc2ncnc3c2[nH]c2ccccc23)cc1	TDP1 cell noCPT 5.8µM, TDP1 cell CPT 10µM, HT1080-NT tox 16µM, HT1080 IDH1KD tx 21µM, IL1B secr inh -108
COc1ccc(C(=O)Nc2cccc(OC)c2)cc1	TDP1 cell noCPT inconclusive
CS(=O)(=O)c1ccc(C(=O)OCC(=O)Nc2ccc(OC(F)(F)F)cc2)cc1[N+](=O)[O-]	TDP1 cell noCPT 10µM, TDP1 cell CPT 8.9µM (no result: HT1080-NT tox, HT1080 IDH1KD tx, IL1B secr inh, 12-LOX inh)
O=c1[nH]nc(SCc2ncc(-c3ccccc3)o2)n1C1CC1	none (no result: TDP1 cell noCPT, TDP1 cell CPT, HT1080-NT tox, HT1080 IDH1KD tx, IL1B secr inh)
COc1ccc(OC)c(S(=O)(=O)Nc2ccc(Oc3ccccc3)cc2)c1	TDP1 cell noCPT inconclusive, TDP1 cell CPT inconclusive, HT1080 IDH1KD tx inconclusive
Cc1ccc(C)c(OCC(=O)Nc2ccccc2N2CCCC2)c1	TDP1 cell noCPT inconclusive, TDP1 cell CPT inconclusive
CCOCC(=O)N1CCC(Cc2ccc(C(=O)N(C)C)cc2)CC1	none (no result: TDP1 cell noCPT, TDP1 cell CPT, HT1080-NT tox, HT1080 IDH1KD tx, IL1B secr inh)
CCCc1nc2c3ccccc3ccn2c1Cc1ccccc1	TDP1 cell noCPT 21µM, TDP1 cell CPT 18µM, HT1080-NT tox inconclusive, HT1080 IDH1KD tx inconclusive, 12-LOX inh inconclusive
Cc1ccc(Sc2c(CO)c(-c3ccccc3)nn2C)cc1	TDP1 cell noCPT 0.73µM, TDP1 cell CPT 1.2µM, HT1080-NT tox 0.73µM, HT1080 IDH1KD tx 1.2µM
CC(C)C(C)(C#N)NC(=O)CN(C)CC1CCCCC1 (stereo not drawn)	none (no result: TDP1 cell noCPT, TDP1 cell CPT, HT1080-NT tox, HT1080 IDH1KD tx, IL1B secr inh)

Screens as filed in PubChem BioAssay.
